High-throughput results: PubChem, National Center for Advancing Translational Sciences (NCATS)
Most compounds without a hit are left out; they make up all but 15% or so of the library.
ELG1 repair inh: qHTS screen for small molecules that inhibit ELG1-dependent DNA repair in human embryonic kidney (HEK293T) cells expressing luciferase-tagged ELG1 | hit rate 2.3% among 330,000 | AID 504467, 2011 | Potency, µM (series often up to 46.1 µM), inactives show at the top dose activity change, negative = inhibition, hits mostly inhibitors | HEK293T ELG1-luciferase reporter, luminescence, 16 h; DNA damage induced by 5-fluorouridine; further: nearly all actives have a fitted effect of over 55% in size
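Overnight (16 hr) co-exposure of 2,000 cells/well to 5-fluorouridine and compound at 37 °C preceded detection. Luciferase was quantified via ONE-Glo luminescence; loss of signal denotes inhibition.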
ALOX12 inh: Primary qHTS assay for inhibitors of human arachidonate 12S-lipoxygenase (ALOX12): Round 2; Polyunsaturated fatty acid lipoxygenase ALOX12 (Homo sapiens), P18054; purified 12hLO, xylenol orange hydroperoxide absorbance; Potency, µM (titrated, usually from 108 µM), for the others: top-dose activity change, negative = inhibition, most hits filed as inhibitors; hit rate 1.1% among 580,000; AID 1671190, 2021
Target sequence (P18054 whole entry, looked up): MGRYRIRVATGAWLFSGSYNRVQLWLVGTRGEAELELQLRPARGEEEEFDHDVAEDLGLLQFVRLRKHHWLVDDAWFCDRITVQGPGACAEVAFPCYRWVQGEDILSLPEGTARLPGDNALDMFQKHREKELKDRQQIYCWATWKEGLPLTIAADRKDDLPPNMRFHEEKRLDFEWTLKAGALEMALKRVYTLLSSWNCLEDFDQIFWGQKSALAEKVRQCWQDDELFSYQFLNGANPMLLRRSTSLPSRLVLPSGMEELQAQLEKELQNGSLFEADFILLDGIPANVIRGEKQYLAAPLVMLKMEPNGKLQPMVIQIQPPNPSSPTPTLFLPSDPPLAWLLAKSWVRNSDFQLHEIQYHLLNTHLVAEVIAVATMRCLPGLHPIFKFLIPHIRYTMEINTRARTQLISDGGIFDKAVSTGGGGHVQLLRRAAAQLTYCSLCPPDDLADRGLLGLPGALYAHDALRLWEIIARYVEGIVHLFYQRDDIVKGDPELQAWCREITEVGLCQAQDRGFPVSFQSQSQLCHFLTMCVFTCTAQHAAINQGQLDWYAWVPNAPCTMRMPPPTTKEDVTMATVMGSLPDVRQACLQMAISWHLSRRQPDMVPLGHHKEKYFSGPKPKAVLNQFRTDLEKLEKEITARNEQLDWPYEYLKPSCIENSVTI
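Purified human 12hLO at 150 nM in 25 mM Hepes, 0.01% Triton X-100, pH 7.0, preincubated 15 min at room temperature with compound. Reaction started with 40 uM arachidonic acid, 30 min at room temperature. Hydroperoxide measured by Fe-xylenol orange, 573/405 nm absorbance ratio.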
VP16 counter: VP16 counterscreen qHTS for inhibitors of ROR gamma transcriptional activity; Drosophila S2 Gal4-VP16 UAS-luciferase, luminescence, 20 h; Potency, µM (doses to about 53.6 µM), for the others: at the top dose activity, negative = inhibition, usual class: inhibitors; hit rate 3.5% among 310,000; AID 2546, 2010;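 further: Gal4-VP16 expression switched on by copper sulfate through the metallothionein promoter; nearly all actives have a fitted effect of over 50% in size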
RORg inh: qHTS for inhibitors of ROR gamma transcriptional activity; Nuclear receptor ROR-gamma (Mus musculus), P51450; Drosophila S2 Gal4-RORgamma UAS-luciferase reporter, 20 h; Potency, µM (top dose mostly 53.6 µM), for the others: top-dose activity change, negative = inhibition, hits mostly inhibitors; hit rate 5.4% among 310,000; further: nearly all actives have a fitted effect of over 60% in size
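ROR gamma transcriptional activity was tracked as Gal4-UAS luciferase output in stably transfected Drosophila Schneider cells, with compound added 1 hr before 700 uM copper sulfate induction and a 20 hr ambient-temperature incubation.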
TDP1 cell CPT: qHTS for Inhibitors of human tyrosyl-DNA phosphodiesterase 1 (TDP1): qHTS in cells in presence of CPT. Potency, µM (top dose mostly 46.2 µM), for the others: at the highest dose activity change, negative = growth inhibition, actives largely listed as inhibitors. hit rate 12% among 420,000. AID 686979, 2013. chicken DT40 Tdp1-/-;hTDP1 cells + 20 nM CPT, ATP luminescence, 48 h; further: nearly all actives have a fitted effect of over 55% in size
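Cell growth measured by CellTiter-Glo luminescence after a minimum 48 h, 37 C compound exposure with 20 nM CPT in Tdp1-knockout DT40 cells stably expressing hTDP1, seeded 400/well; qHTS titration format.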
TDP1 cell noCPT: qHTS for Inhibitors of human tyrosyl-DNA phosphodiesterase 1 (TDP1): qHTS in cells in absence of CPT | DT40 Tdp1-/- hTDP1 cells, no CPT, ATP luminescence, 48 h | Potency, µM (top dose mostly 46.2 µM), for the others: at the top dose activity change, negative = growth inhibition, hits mostly inhibitors | hit rate 15% among 420,000; further: nearly all actives have a fitted effect of over 55% in size
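A cellular qHTS used chicken DT40 cells lacking endogenous Tdp1 but carrying stably transfected human TDP1. Compounds were applied without camptothecin, and cell growth kinetics were judged by ATP-dependent luminescence after ≥48 hr.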
* = called active by the depositor. The call rests on the fitted dose curve; in most records, active means well fitted curve in the direction sought with a large enough effect; inconclusive means small, poorly fitted or top-dose-only effect, or another doubt; inactive means no such curve, though single readings can be large; an effect the other way counts as inactive or inconclusive. On the % scale 0 is the no-effect control and ±100 the full control effect; potency means the concentration at half of the fitted maximal effect.

`Clc1ccc(-c2nc3ccc(Br)cn3c2Cc2ccsc2)cc1` gave ALOX12 inh inconclusive, TDP1 cell CPT 16µM* and TDP1 cell noCPT 16µM*.
`CCn1ncc(Br)c1C(=O)Nc1ccn(C23CC4CC(CC(C4)C2)C3)n1` gave ELG1 repair inh 0%, ALOX12 inh -10%, VP16 counter -8%, RORg inh 10%, TDP1 cell CPT 21µM* and TDP1 cell noCPT 13µM*.
`O=C(Nc1cccc2cccnc12)c1cccc([N+](=O)[O-])c1` gave ELG1 repair inh inconclusive, ALOX12 inh 7%, TDP1 cell CPT 12% and TDP1 cell noCPT 7%.
Screening CC1CCCC/C1=N\NC(=S)Nc1cccnc1 (stereo not drawn) returned ELG1 repair inh -1%, ALOX12 inh -28%, VP16 counter -5%, RORg inh inconclusive, TDP1 cell CPT -7% and TDP1 cell noCPT 0%.
O=C(CC(c1ccc(Cl)cc1)c1c[nH]c2ccc([N+](=O)[O-])cc12)N1CCOCC1 (stereo not drawn) was read as ALOX12 inh 8.9µM*.
COc1ccc(CNC(=O)c2c(C)noc2-c2ccccc2C)cc1 was read as ALOX12 inh -4%.
For Cc1nc(-c2ccccc2)sc1CCNC(=O)C(=O)Nc1ccc(F)c(Cl)c1 the results were ALOX12 inh -17%.
For CCN(CC)S(=O)(=O)c1ccc(N2CCOCC2)c(NC(=O)CCOc2ccccc2)c1 the results were ELG1 repair inh inconclusive, ALOX12 inh -7%, VP16 counter 7%, RORg inh 7%, TDP1 cell CPT inconclusive and TDP1 cell noCPT 15µM*.
